Many of the other results were omitted from the sample, so hits are more common in it than they were.
Shiga inhibitor: inhibitors of Shiga toxin in Vero cells; Vero cells, Shiga toxin protein synthesis inhibition reporter; inhibition, % at 38.7 µM; 290,000 tested, 9.2% active; in the data active means inhibition mostly above about 28%, no sharp cut-off; inactive means mostly below about 43%
AMA1 RON2 block: inhibitors of Plasmodium falciparum AMA1-RON2 interaction; 360,000 tested, 0.2% active; AlphaScreen AMA1-biotinylated RON2 peptide binding; Potency, µM (top dose mostly 58.2 µM), hits mostly inhibitors; active means well fitted inhibition curve with a large enough effect; inconclusive means small, poorly fitted or top-dose-only effect; inactive means no such curve, though single readings can be large or run the other way; further: nearly all actives have a fitted effect of over 45% in size
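AMA1 (3D7) with his tag at 25 nM final met compounds first, then biotinylated RON2 peptide at 25 nM; detection used donor plus acceptor beads, 10 µg/mL apiece, read by AlphaScreen after 30 min at room temperature.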
MARV entry inh: Marburg virus entry inhibition; Marburg virus pseudotyped entry inhibition, cell reporter; 300,000 tested, 1.8% active; Potency, µM (highest dose often 37.8 µM), usual class: inhibitors; AID 540276; calls by dose curve; tested in HEK293 cells
Lassa entry inh: Lassa virus entry inhibition; Lassa virus pseudotype entry inhibition, cell reporter; Potency, µM (titrated, usually from 37.9 µM), usual class: inhibitors; 300,000 tested, 1.2% active; calls by dose curve; tested in HEK293 cells; further: nearly all actives have a fitted effect of over 50% in size
CHX counter: counter-screen for Shiga toxin inhibitors: cycloheximide protein synthesis inhibition | cell reporter, cycloheximide protein synthesis inhibition counterscreen | 300,000 tested, 12% active | max response, % | AID 2314; in the data active means max response mostly above about 13%, no sharp cut-off; inactive means mostly below about 14%; further: read at 38.3 µM for the half of the compounds with a filed dose
A number is an active result; 0 = inactive; ? = inconclusive; - = no result shown.

SMILES	Shiga inhibitor	AMA1 RON2 block	MARV entry inh	Lassa entry inh	CHX counter
Cc1ccc(S(=O)(=O)NCC(=O)OCC(=O)N(CCC#N)c2ccccc2)cc1	-	0	0	0	-
Cc1nc(Nc2cccc(O)c2)c2oc3ccccc3c2n1	52.2	0	-	-	42.0
CCCCCN(C(=O)CCC(=O)OCc1ccc(Cl)cc1Cl)c1c(N)n(CCCC)c(=O)[nH]c1=O	-	0	2.5µM	?	-
CCCCOc1ccc(C2=NC(c3ccncc3)=Nc3ccc(OCC)cc3N2)cc1	-	-	?	0	-
Cc1ccc(/C=[N+](\[O-])c2ccc(N(C)C)cc2)c2nsnc12	85	25µM	?	?	34
CN1CCN(c2ccc(NC(=O)c3ccc4c(c3)OCCO4)cc2)CC1	81	0	?	0	36
O=C(NC1CC1)c1cc(-c2ccc(Br)cc2)nc2ccccc12	-	0	-	-	-
Cc1noc(C(=O)Nc2cccc(O)c2)c1Cl	76	0	0	0	43
Cc1cnc(C)c(Nc2nc(C(N)c3ccccc3)cs2)n1 (stereo not given)	-	0	-	-	-
O=C(CCC(=O)c1cccs1)Nc1ccc(N2CCCCC2)cc1	86	0	?	?	45
O=C(N/N=C/c1c[nH]c2ccccc12)c1ccc(Br)cc1	54	0	?	0	32
Cc1ccc(NC(=O)Cn2ncc3ccccc32)c(Cl)c1	55.2	0	-	-	52.4
COc1ccc(NC(=O)C2=C(C)Nc3nc(CCCO)nn3C2c2ccc(OC)c(OC)c2)cc1 (stereo not given)	0	0	0	0	0
C=C1C(=O)O[C@@H]2C[C@@H](C)[C@@H]3C=CC(=O)[C@@]3(C)[C@@H](O)[C@H]12	0	0	-	-	0
CCc1ccc(S(=O)(=O)Nc2ccc(-c3nc4cccnc4s3)cc2)s1	60	0	-	-	36
COc1cc(O)c2c(=O)cc(-c3ccccc3)oc2c1	0	0	-	-	11
CCOC(=O)CN1C(=O)[C@]2(O[C@H](COc3ccccc3)CC3=CCCC32)c2c(Br)cccc21 (stereo not given in full)	-	-	0	?	-
O=C(O)C(C(=O)/C=C/c1ccco1)=C1SCCS1	74	0	0	0	27
CC(C)=CC(=O)Nc1ccccc1C(N)=O	0	6.7µM	0	0	0
Cc1nn2c(=O)cc(COC(=O)C(c3ccccc3)c3ccccc3)nc2s1	-	-	-	0	-
C/C(=N\OC(=O)NC1CCCCC1)c1sc(-c2ccccc2)nc1C	0	0	?	?	0
N#Cc1c(N2CCN(c3ccc([N+](=O)[O-])cc3)CC2)[n+](=O)c2ccc(Cl)cc2n1[O-]	-	0	?	10µM	-
Cc1ccc(C(=O)Nc2ccc3c(c2)n(C)c(=O)c(=O)n3C)cc1	-	-	0	0	-
COCC(=O)N1CCC(Oc2ccc(C(=O)N(C)C(C)c3ccon3)cc2)CC1 (stereo not given)	0	0	0	0	0
COc1ccc(/C=N/NC(=O)c2ccccc2O)cc1CSc1ccccn1	0	0	0	0	0
SMILES	Shiga inhibitor	AMA1 RON2 block	MARV entry inh	Lassa entry inh	CHX counter
CN1CCN(c2ccccc2NC(=S)NC(=O)c2cc3ccccc3o2)CC1	0	0	0	0	0
c1cnc2nc(-c3ccc4c(c3)OCO4)cn2c1	38	0	?	0	35
O=C(N/N=C\c1c[nH]c2ccccc12)c1ccc(O)cc1	63	0	?	0	39
O=C(c1ccc2c(=O)n3c(nc2c1)CCCCC3)N1CCN(c2ccccc2)CC1	0	0	0	0	0
S=C1NCC(c2ccccc2)S1 (stereo not given)	-	0	?	?	-
CCN(CC)c1ccc(/C=N/NC(=O)c2cccc(N3CCCC3=O)c2)cc1	42	0	?	0	23
CC(=O)Nc1ccc(C(=O)Nc2cc(C)on2)cc1	43.8	0	0	0	32.3
Cc1nc(Nc2ccccc2F)c2oc3ccccc3c2n1	69.2	0	?	0	31.6
O=C(Nc1nc(-c2cccs2)cs1)c1ccc(S(=O)(=O)N2CCCC2)cc1	0	0	11.6µM	20.6µM	0
CCCN1CCC(=NNC(=O)c2ccc(Br)o2)CC1	70	0	0	0	41
O=C(O)C1CCCCC1SC1=C([S+](=O)([O-])NC2CCCCC2)CCCC1 (stereo not given)	-	-	0	-	-
O=C(O)c1ccc2c(=O)n3c(nc2c1)/C(=C/c1ccccc1Br)CC3	0	0	0	0	0
CCC(=O)Nc1c(-c2ccc3ccccc3c2)nc2ccccn12	0	0	-	-	38
Cc1cnc(=O)[nH]c1SCc1ccc(C(F)(F)F)cc1	0	0	-	-	0
CCOC(=O)c1c(NC(=O)C(C)Sc2cn(CCNC(=O)c3c(F)cccc3F)c3ccccc23)sc2c1CCC2 (stereo not given)	-	-	7.9µM	0	-
CCc1cc2c(s1)c1cnn(Cc3ccccc3F)c(=O)c1n2C	0	-	-	-	0
COc1cccc2nc3c(C(=O)NCCN(C)C)cccc3cc12	-	0	7.08µM	?	-
Cc1ccc(C(C(=O)NCc2ccc(F)cc2)N(Cc2ccco2)C(=O)c2snc(C(N)=O)c2N)o1 (stereo not given)	0	0	?	?	0
N#Cc1nc(-c2ccc(COc3ccc(Cl)cc3)o2)oc1N1CCCCC1	-	-	0	0	-
O=C(COC(=O)COc1ccc(Cl)cc1)NC1CCCCCC1	-	0	0	0	-
O=C(NCc1ccco1)C(=O)NCc1ccccc1Cl	0	0	0	0	29.9
O=C1CC[C@H](OCc2ccccc2)CCN1[C@H](CSc1ccccc1)Cc1ccccc1	33.6	0	-	-	26.8
COc1ccc(-c2nnc3n2N=C(c2ccc(OC)c(OC)c2)CS3)c(OC)c1	0	-	-	-	0
O=C(NCc1ccco1)/C(=C\c1ccc(F)cc1)NC(=O)c1ccco1	0	0	?	0	0
CCC(=O)Oc1ccc(NC(=O)CSCc2ccccc2)cc1	96	0	-	-	25
SMILES	Shiga inhibitor	AMA1 RON2 block	MARV entry inh	Lassa entry inh	CHX counter
O=C(C(Cc1ccccc1)n1cccc1)N1CCc2ccccc21 (stereo not given)	0	0	-	-	0
Cc1cc(C)c(OCCOCCn2c(-c3ccc(Cl)cc3)nc3ccccc3c2=O)c(C)c1	-	-	0	?	-
CCc1ccc2c(c1)C(c1ccncc1)=NNC(c1ccccc1)=N2	0	0	-	-	0
Clc1cc(/C=N\NC2=NCCN2)cc(Cl)n1	-	0	0	?	-
CCOC(=O)C1CCN(C(=O)CN(c2ccc3c(c2)OCCO3)S(=O)(=O)c2ccccc2)CC1	-	0	0	?	-
COc1ccc(CCNC(=O)Cc2cc(OC)c(OC)cc2Br)cc1OC	0	0	0	0	16
O=C(OCn1ncc(Cl)c(Cl)c1=O)c1ccccc1Cl	0	0	4.6µM	6.5µM	0
Cc1ccc(OCc2cc(C(=O)Nc3ccccc3)oc2C)cc1	85.2	0	0	0	50.6
OCCSc1ncnc2c1oc1ccccc12	63	0	0	0	22
CCn1cc(C(=O)Nc2ccc(F)c(F)c2)cn1	60	0	0	0	11
Clc1ccc(CNc2ccccn2)cc1	55	0	?	0	31
Cc1ccnc(SCc2cc(=O)c(OC(=O)c3cccs3)co2)n1	0	?	?	0	0
O=C(NCc1ccccn1)c1ccccc1Cl	0	0	0	0	0
O=C(NCCc1ccccc1)c1ccccc1Cl	0	0	11µM	?	13
